# Data as given in PubChem BioAssay (NCATS).
# Records with an inconclusive call do not appear. Entries that show only a call come without a potency. Values without a mark were called inactive. The source made the active and inactive calls. The call rests on the fitted dose curve; in most records, active means well fitted inhibition curve with a large enough effect; inconclusive means small, poorly fitted or top-dose-only effect; inactive means flat fitted curve, though single readings scatter.
# Target: Glutathione peroxidase 1 (Homo sapiens) (UniProt P07203)
# Assay: Primary qHTS Assay for Inhibitors of Recombinant Selenoprotein Glutathione Peroxidase 1 (GPX1) (AID 1845191); further: nearly all actives have a fitted effect of over 65% in size
# Details: recombinant GPX1, GR-coupled NADPH fluorescence, 15 min; series mostly up to 48.8 µM; activity, negative = inhibition: at the top concentration
# Procedure, shortened: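 GPX1 10 nM, GR 100 nM, GSH 1 mM, NADPH 0.5 mM, CHP 0.5 mM (final). 30-min cpd preincubation, RT. Ex340/Em450 read t=0, t=15 min.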
# Chain of Glutathione peroxidase 1 (Homo sapiens) (P07203 whole entry, looked up): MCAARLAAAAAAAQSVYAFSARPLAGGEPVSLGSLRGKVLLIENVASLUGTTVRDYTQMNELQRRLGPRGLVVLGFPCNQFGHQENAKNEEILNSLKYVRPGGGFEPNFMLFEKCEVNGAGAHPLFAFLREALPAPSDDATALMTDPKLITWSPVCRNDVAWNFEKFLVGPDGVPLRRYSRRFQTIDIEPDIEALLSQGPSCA
SMILES,outcome,"activity, negative = inhibition [%]",Potency
COc1ccccc1N1CCN(CCCCN2C(=O)c3ccccc3C2=O)CC1,inactive,–,–
O=C(O)/C(=C/c1c(C(=O)O)[nH]c2cc(Cl)cc(Cl)c12)c1ccccc1,–,-18.4,–
C[C@@]1(C2CCCC2)Cc2cc(OCC(=O)O)c(Cl)c(Cl)c2C1=O,–,-14.8,–
CNCCc1cnc(CCC(c2ccccc2)c2ccccc2)[nH]1,inactive,–,–
N=C(N)c1ccc(OCCCCCOc2ccc(C(=N)N)cc2)cc1 (tested in a mixture with another compound),inactive,–,–
O=C(O)c1ccccc1Nc1cccc(OCc2ccc3ccccc3n2)c1,–,-6.98,–
COc1ccc2c(c1)c(CC(=O)O)c(C)n2Cc1ccc(Cl)cc1,inactive,–,–
COC(=O)C(C)(N)Cc1ccc(O)cc1 (stereo not drawn),inactive,–,–
CCCCC[C@H](CC(=O)NO)C(=O)N[C@H](C(=O)N1CCC[C@H]1CO)C(C)C,inactive,–,–
CCCc1c(OCCCOc2ccc(OCC(=O)O)cc2)ccc(C(C)=O)c1O,–,–,inactive
OC[C@H]1O[C@@H](n2cnc3cncnc32)[C@H](O)[C@@H]1O,–,-22.5,–
c1ccc2nc(C3=NCCN3)ccc2c1,–,-10.3,–
CN(CC[C@@H](Oc1ccc(C(F)(F)F)cc1)c1ccccc1)CC(=O)O,–,-12.4,–
CN1CCN(c2nc3cc(C(F)(F)F)ccc3n3cccc23)CC1,–,-16,–
NC1C=CC=C(C(=O)O)C1 (stereo not drawn),–,-3.15,–
Cn1cc(C(=O)OCC2CCN(CCNS(C)(=O)=O)CC2)c2ccccc21,–,-7.05,–
Cc1cccc(C)c1OCC(N)C(C)C (stereo not drawn),inactive,–,–
Cc1cccc(C(=O)NCN2CCN(c3ccccc3C#N)CC2)c1,–,-7.56,–
O=C(O)c1cc2cc(F)ccc2[nH]1,inactive,–,–

SMILES,outcome,"activity, negative = inhibition [%]",Potency
CCC(=O)N1CCN(C(=O)c2ccccc2)CC1,–,-6.68,–
O=c1[nH]c2cc(Cl)ccc2c(O)c1-c1ccc(Oc2ccccc2)cc1,–,-23.6,–
NC(=Nc1ccccc1)NC(=O)c1nc(Cl)c(N)nc1N,–,-22.2,–
NC1(C(=O)O)CCCCC1,inactive,–,–
CN1CC(O)C(O)C(O)C1CO (stereo not drawn),inactive,–,–
CC1C(=O)N(C)C(=O)c2nc[nH]c21 (stereo not drawn),–,-34.5,–
CCc1ccc2c(-c3cccc(Cl)c3)nc(=O)n(CC)c2n1,–,-25.1,–
O=C(N[C@@H](Cc1ccccc1)C(=O)CCl)OCc1ccccc1,–,0.543,–
Nc1ncnc2c1c(-c1ccc(Oc3ccccc3)cc1)cn2C1CCCC1,–,–,inactive
NC(Cc1cccc(-c2ccccc2CP(=O)(O)O)c1)C(=O)O (stereo not drawn),–,3.39,–
CN(C)C(=O)/N=N/C(=O)N(C)C,inactive,–,–
N#Cc1cc2nc(O)c(O)nc2cc1[N+](=O)[O-],inactive,–,–
O=C(O)/C=C/c1cnc[nH]1,inactive,–,–
CC(C)C[C@H](NC(=O)C1OC1C(=O)O)C(=O)NCCCCN=C(N)N (stereo partly drawn),inactive,–,–
CCN(CC)CCCCCCCCOC(=O)c1cc(OC)c(OC)c(OC)c1,–,-21.5,–
Cn1c(=O)c2[nH]c(C3CCCC3)nc2n(C)c1=O,inactive,–,–
CCCn1c(=O)c2[nH]c(C3CCCC3)nc2n(CCC)c1=O,inactive,–,–
NCC(O)(CS(=O)(=O)O)c1ccc(Cl)cc1 (stereo not drawn),inactive,–,–
CCCCOc1cc(CC2CNC(=O)N2)ccc1OC (stereo not drawn),inactive,–,–
